From PubChem BioAssay AID623901 (Broad Institute, 2012)
The whole screen tested about 340,000 compounds, of which about 470 (0.14%) were called active.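 How the source made its calls: active means mean activation of 30% or more, with every replicate also reaching 30%; inconclusive means mean activation of 30% or more but some replicate falls short; inactive means the rest.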 The full list was thinned out, with actives kept by preference.

Assay: miR-122 suppressors via Renilla sensor increase, primary screen, cell-based, Huh7 psiCHECK-miR122, Renilla luciferase, single point (AID 623901);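 further: 0% = median of neutral control wells and 100% = median of positive control wells; higher luciferase signal means stronger suppression of miR-122 activity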
Conditions: 48 h, at 12.5 µM, hits give high values

Q: For `COc1ccc(NS(=O)(=O)c2ccc(NC(=S)NC(=O)CC(C)C)cc2)cc1`, which activation is on record?
A: -161% (inactive)

Q: Which activation does the source give for `C[C@H](CO)N1C[C@H](C)[C@H](CN(C)C(=O)C2CCOCC2)Oc2ncc(C#Cc3ccccc3F)cc2C1=O` here?
A: -1.81% (inactive)

Q: For `OCC(O)C1OCOC(C(O)CO)C1O` (stereo not drawn), which activation is on record?
A: -93% (inactive)

Q: With `C/C=C/c1ccc2c(c1)O[C@@H](CN(C)S(C)(=O)=O)[C@@H](C)CN([C@H](C)CO)S2(=O)=O` as the molecule, how does the activation read?
A: 3.54% (inactive)

Q: For `CCCC(=O)Nc1ccc2c(c1)C(=O)N(C)C[C@H](OC)[C@@H](C)CN[C@H](C)CO2`, which activation is on record?
A: 1.08% (inactive)

Q: Which activation does the source give for `COc1ccc(/C=C/C(=O)Nc2ccc(C34CC5CC(CC(O)(C5)C3)C4)cc2)cc1OC` here?
A: 56.9% (active)

Q: With `CCOC(=O)c1c(S(=O)(=O)Nc2cccc(Cl)c2)c(C)n(C)c1C` as the molecule, how does the activation read?
A: -92% (inactive)

Q: Which activation does the source give for `COc1ccc(NC(=O)Nc2ccc3c(c2)OC[C@@H](C)NC[C@@H](C)[C@H](OC)CN(C)C3=O)cc1` here?
A: 3.26% (inactive)

Q: Which activation does the source give for `CCOc1ccccc1N1CCN(C(=O)c2ccc3[nH]c(C)c(C)c3c2)CC1` here?
A: -100% (inactive)

Q: Which activation does the source give for `COc1ccccc1-c1ccc2c(c1)O[C@H](CN(C)S(=O)(=O)c1ccc(C)cc1)[C@@H](C)CN([C@H](C)CO)S2(=O)=O` here?
A: 2.3% (inactive)

Q: With `Cn1cnc([N+](=O)[O-])c1Sc1ccccc1` as the molecule, how does the activation read?
A: -217% (inactive)

Q: With `COc1cccc(S(=O)(=O)N(C)C[C@@H]2Oc3cc(C4=CCCCC4)ccc3S(=O)(=O)N([C@H](C)CO)C[C@H]2C)c1` as the molecule, how does the activation read?
A: 36.2% (active)

Q: Which activation does the source give for `CCN1CCN(C(c2cccnc2)c2cc(Cl)c3cccnc3c2O)CC1` (stereo not drawn) here?
A: 49.7% (active)

Q: With `CCCC#Cc1cnc2c(c1)C(=O)N([C@H](C)CO)C[C@H](C)[C@@H](CN(C)Cc1ccccc1)O2` as the molecule, how does the activation read?
A: 2.96% (inactive)

Q: With `C[C@H]1CN([C@@H](C)CO)S(=O)(=O)c2ccc(Br)cc2O[C@H]1CN(C)Cc1ccccn1` as the molecule, how does the activation read?
A: 4.93% (inactive)

Q: Which activation does the source give for `C[C@@H]1CN([C@H](C)CO)S(=O)(=O)c2ccc(C#Cc3ccccc3F)cc2O[C@@H]1CN(C)C(=O)c1ccc2c(c1)OCO2` here?
A: 48.9% (active)

Q: For `COCC#Cc1cnc2c(c1)C(=O)N([C@@H](C)CO)C[C@@H](C)[C@H](CN(C)C(=O)C1CCOCC1)O2`, which activation is on record?
A: -0.849% (inactive)

Q: Which activation does the source give for `C[C@H](CO)N1C[C@H](C)[C@H](CN(C)CC2CCCCC2)Oc2c(NC(=O)c3cnccn3)cccc2C1=O` here?
A: -119% (inactive)

Q: Which activation does the source give for `CO[C@@H]1CN(C)C(=O)c2cc(NC(=O)C3CCOCC3)ccc2OC[C@H](C)N(C)C[C@H]1C` here?
A: 0.196% (inactive)

Q: For `C[C@H](CO)N1C[C@H](C)[C@H](CN(C)C(=O)Nc2cccc3ccccc23)Oc2ncc(C#Cc3ccccc3)cc2C1=O`, which activation is on record?
A: 8.08% (inactive)

Q: Which activation does the source give for `CS(=O)(=O)N(CC(=O)Nc1ccc(Cl)c(Cl)c1)C1CCCCC1` here?
A: -174% (inactive)

Q: For `CCCC#Cc1ccc2c(c1)O[C@H](CN(C)C(=O)CC)[C@@H](C)CN([C@H](C)CO)S2(=O)=O`, which activation is on record?
A: -45.7% (inactive)

Q: For `C/C=C/c1ccc2c(c1)O[C@@H](CN(C)C(=O)Cc1ccccn1)[C@@H](C)CN([C@H](C)CO)S2(=O)=O`, which activation is on record?
A: -0.361% (inactive)

Q: For `COc1cccc(-c2ccc3c(c2)O[C@H](CN(C)C(=O)C2CCOCC2)[C@H](C)CN([C@H](C)CO)S3(=O)=O)c1`, which activation is on record?
A: 40.8% (active)

Q: Which activation does the source give for `C[C@H](CO)N1C[C@H](C)[C@H](CN(C)Cc2ccccn2)Oc2ncc(C#CCc3ccccc3)cc2C1=O` here?
A: -4.42% (inactive)

Q: With `C[C@H]1CN([C@@H](C)CO)C(=O)c2cc(C#CC3(O)CCCC3)cnc2O[C@@H]1CN(C)C(=O)Cc1ccccc1` as the molecule, how does the activation read?
A: 0.596% (inactive)

Q: With `O=C(Cc1ccccc1)N1C[C@@H]2[C@H](c3ccccc31)[C@@H](CO)N2C(=O)Nc1ccc(F)cc1` as the molecule, how does the activation read?
A: -92.3% (inactive)

Q: Which activation does the source give for `Cc1cc(C(C)(C)C)cc(S(=O)(=O)Nc2ccc(C(=O)O)cc2)c1C` here?
A: -165% (inactive)

Q: For `CO[C@@H]1CN(C)C(=O)c2cc(NS(=O)(=O)CC(F)(F)F)ccc2OC[C@H](C)N(C)C[C@H]1C`, which activation is on record?
A: -2.27% (inactive)

Q: With `CC(C)c1cc(C(=O)O)n[nH]1` as the molecule, how does the activation read?
A: -143% (inactive)

Q: For `C[C@H](CO)N1C[C@H](C)[C@@H](CN(C)C(=O)Cc2ccncc2)Oc2ncc(C#CCN(C)C)cc2C1=O`, which activation is on record?
A: 3.61% (inactive)

Q: For `O=S(=O)(N/N=C\c1cccn1-c1ccccc1)c1ccc2ccccc2c1`, which activation is on record?
A: -97.9% (inactive)

Q: Which activation does the source give for `COCC(=O)N(C)C[C@H]1Oc2cc(Br)ccc2S(=O)(=O)N([C@H](C)CO)C[C@H]1C` here?
A: -1.48% (inactive)

Q: For `N=c1c2c(-c3ccccc3)c(-c3ccccc3)n(Cc3ccccc3)c2ncn1CCCO`, which activation is on record?
A: 42.7% (active)

Q: Which activation does the source give for `COc1ccc(C)cc1S(=O)(=O)NC1CCCCC1` here?
A: -375% (inactive)

Q: With `CO[C@@H]1CN(C)C(=O)c2ccc(NC(=O)C3CCC3)cc2OC[C@H](C)NC[C@H]1C` as the molecule, how does the activation read?
A: 1.3% (inactive)

Q: For `O=C(Nc1ccc(F)cc1)N1CCCCN2[C@H](CO)[C@H](c3ccc(C#Cc4ccccc4)cc3)[C@H]2C1`, which activation is on record?
A: 34.6% (active)

Q: For `O=C(Nc1cc(S(=O)(=O)Nc2ccc(Cl)cc2)ccc1O)c1ccc(F)cc1F`, which activation is on record?
A: -118% (inactive)

Q: With `CCCC(=O)Nc1ccc2c(c1)C(=O)N(C)[C@H]1CC[C@@H](CC(=O)NCc3cccc(F)c3)O[C@H]1CO2` as the molecule, how does the activation read?
A: -120% (inactive)

Q: Which activation does the source give for `CCOc1ccccc1NC(=O)Cn1nnc(C(=O)NCc2cccs2)c1N` here?
A: -94.8% (inactive)

Q: With `CNC[C@@H]1Oc2cc(C#CC3CCCC3)ccc2S(=O)(=O)N([C@@H](C)CO)C[C@@H]1C` as the molecule, how does the activation read?
A: 32.4% (active)

Q: Which activation does the source give for `CCC(=O)N(C)C[C@H]1Oc2cc(-c3cccc(C#N)c3)ccc2S(=O)(=O)N([C@@H](C)CO)C[C@@H]1C` here?
A: -7.09% (inactive)

Q: For `C[C@H]1CN([C@@H](C)CO)C(=O)c2cc(/C=C/c3ccccc3)cnc2O[C@H]1CN(C)Cc1cccc(C(=O)O)c1`, which activation is on record?
A: 8.03% (inactive)

Q: With `COc1ccccc1C#Cc1ccc2c(c1)O[C@@H](CN(C)Cc1cncnc1)[C@H](C)CN([C@@H](C)CO)S2(=O)=O` as the molecule, how does the activation read?
A: 8.43% (inactive)

Q: With `CCC(=O)N(C)C[C@@H]1Oc2ncc(C#Cc3cccnc3)cc2C(=O)N([C@@H](C)CO)C[C@@H]1C` as the molecule, how does the activation read?
A: -1.27% (inactive)

Q: With `CO[C@H]1CN(C)C(=O)c2cc(NS(=O)(=O)c3ccccc3)ccc2OC[C@H](C)N(C)C[C@@H]1C` as the molecule, how does the activation read?
A: -1.29% (inactive)

Q: Which activation does the source give for `COc1ccc(C#Cc2ccc([C@H]3[C@@H](CO)N4CCCCN(C(=O)Nc5ccccc5)C[C@H]34)cc2)cc1` here?
A: 35.5% (active)

Q: For `C[C@H](CO)N1C[C@H](C)[C@H](CN(C)Cc2ccncc2)Oc2ncc(C#Cc3cccc(F)c3)cc2C1=O`, which activation is on record?
A: -2.31% (inactive)

Q: With `C[C@H](O)C#Cc1ccc2c(c1)O[C@H](CN(C)Cc1cncnc1)[C@H](C)CN([C@@H](C)CO)S2(=O)=O` as the molecule, how does the activation read?
A: -0.322% (inactive)

Q: With `COc1ccc(F)cc1S(=O)(=O)Nc1ccc2c(c1)OCO2` as the molecule, how does the activation read?
A: -99.7% (inactive)

Q: With `C[C@@H]1CN([C@@H](C)CO)C(=O)c2cc(-c3ccc(F)cc3)cnc2O[C@@H]1CN(C)Cc1ccc(C(=O)O)cc1` as the molecule, how does the activation read?
A: 1.12% (inactive)

Q: For `CCOc1ccc(Br)cc1S(=O)(=O)Nc1cccc(S(=O)(=O)N(CC)CC)c1`, which activation is on record?
A: -110% (inactive)

Q: Which activation does the source give for `C[C@@H]1CN([C@H](C)CO)S(=O)(=O)c2ccc(C#CC3(O)CCCC3)cc2O[C@@H]1CN(C)C(=O)c1cccnc1` here?
A: 44% (active)

Q: For `C[C@H]1CN([C@@H](C)CO)C(=O)c2cc(-c3cccc(F)c3)cnc2O[C@@H]1CN(C)Cc1cncnc1`, which activation is on record?
A: -0.0525% (inactive)

Q: With `C[C@@H]1CN([C@@H](C)CO)C(=O)c2cc(C#Cc3ccccc3)cnc2O[C@H]1CN(C)C(=O)c1ccccn1` as the molecule, how does the activation read?
A: 5.71% (inactive)

Q: For `O=c1c(-c2ccccc2)coc2c(CN3CCOCC3)c(O)ccc12`, which activation is on record?
A: 35.8% (active)

Q: For `CCCC#Cc1ccc2c(c1)O[C@@H](CN(C)C(=O)CC)[C@@H](C)CN([C@H](C)CO)S2(=O)=O`, which activation is on record?
A: -16.6% (inactive)

Q: For `COc1ccccc1CNc1nc(Nc2ccccc2Cl)c2sccc2n1`, which activation is on record?
A: 44.5% (active)

Q: Which activation does the source give for `CC1CCCCC1NC(=O)/C(C#N)=C/C=C/c1ccccc1[N+](=O)[O-]` (stereo not drawn) here?
A: -102% (inactive)

Q: For `Cc1noc(C)c1NC(=O)N(C)C[C@@H]1Oc2cc(C#CCC(C)C)ccc2S(=O)(=O)N([C@H](C)CO)C[C@@H]1C`, which activation is on record?
A: -3.73% (inactive)

Q: For `Cc1ccc(S(=O)(=O)Nc2ccc3c(c2)CC(=O)N([C@@H](C)CO)C[C@H](C)[C@H](CN(C)Cc2ccc(C(=O)Nc4ccccc4N)cc2)O3)cc1`, which activation is on record?
A: -252% (inactive)

Q: For `COCCn1c(SCC(=O)c2[nH]c(C)c(C(C)=O)c2C)nc2ccccc2c1=O`, which activation is on record?
A: -272% (inactive)

Q: For `C[C@@H](O)C#Cc1cnc2c(c1)C(=O)N([C@@H](C)CO)C[C@H](C)[C@H](CN(C)Cc1cncnc1)O2`, which activation is on record?
A: 3.47% (inactive)

Q: Which activation does the source give for `Cc1ccc(-c2cnc3c(c2)C(=O)N([C@@H](C)CO)C[C@@H](C)[C@H](CN(C)Cc2ccccc2F)O3)cc1` here?
A: -34.6% (inactive)

Q: With `COCC#Cc1ccc2c(c1)O[C@@H](CN(C)C(C)=O)[C@H](C)CN([C@H](C)CO)S2(=O)=O` as the molecule, how does the activation read?
A: 5.04% (inactive)

Q: Which activation does the source give for `C[C@@H]1CN([C@@H](C)CO)S(=O)(=O)c2ccc(-c3ccc(C(=O)N(C)C)cc3)cc2O[C@@H]1CN(C)C(=O)Cc1ccccn1` here?
A: -3.98% (inactive)

Q: With `COc1ccc(C#Cc2cnc3c(c2)C(=O)N([C@@H](C)CO)C[C@H](C)[C@@H](CN(C)CC2CCOCC2)O3)cc1` as the molecule, how does the activation read?
A: 0.272% (inactive)

Q: Which activation does the source give for `COc1ccc(C(=O)N2C[C@@H]3[C@H](c4ccccc42)[C@H](CO)N3Cc2ccc3c(c2)OCO3)cc1` here?
A: -247% (inactive)

Q: Which activation does the source give for `COc1ccccc1NC(=O)N(C)C[C@@H]1Oc2ncc(C#CCC(C)C)cc2C(=O)N([C@@H](C)CO)C[C@@H]1C` here?
A: 3.82% (inactive)

Q: For `O=C(CC(F)(F)F)N1C[C@H]2[C@@H](c3ccccc31)[C@H](CO)N2C(=O)Cc1cccnc1`, which activation is on record?
A: 33.3% (active)

Q: For `CCCNC(=O)N(C)C[C@@H]1Oc2cc(-c3ccccc3)ccc2S(=O)(=O)N([C@H](C)CO)C[C@H]1C`, which activation is on record?
A: -13.1% (inactive)

Q: Which activation does the source give for `O=C(c1ccccc1F)N1C[C@H]2[C@@H](c3ccccc31)[C@@H](CO)N2C(=O)c1ccc(F)cc1` here?
A: -471% (inactive)

Q: Which activation does the source give for `CNC[C@@H]1Oc2cc(C#CCC3CCCC3)ccc2S(=O)(=O)N([C@H](C)CO)C[C@H]1C` here?
A: 14.9% (inactive)
